In PubChem BioAssay (NCI):
About 83,000 compounds went through this panel and 20% of them were active in at least one assay; those are over-represented in the sample as a whole.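 Growth was measured after 48 h exposure to one concentration of compound in 96-well plates. Values under 10 count as active.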 A number with no mark means an inactive call. The source made the active and inactive calls.

Legend:
Assay in all cases: NCI-60 one-dose screen, 48 h (100 = growth as untreated, 0 = no growth, -100 = all killed)
Details in all cases: 10 µM unless noted
NCI-H23 lung = tested on: NCI-H23 lung
NCI-H226 lung = tested on: NCI-H226 lung
NCI-H322M lung = tested on: NCI-H322M lung
HOP-62 NSCLC = tested on: HOP-62 NSCLC
NCI-H460 lung = tested on: NCI-H460 lung
HOP-92 NSCLC = tested on: HOP-92 NSCLC
NCI-H522 lung = tested on: NCI-H522 lung
A549/ATCC NSCLC = tested on: A549/ATCC NSCLC
786-0 renal = tested on: 786-0 renal
COLO 205 colon = tested on: COLO 205 colon
DU-145 prostate = tested on: DU-145 prostate
K-562 leukemia = tested on: K-562 leukemia
MALME-3M melanoma = tested on: MALME-3M melanoma
MDA-MB-231 breast = tested on: MDA-MB-231 breast
RXF 393 renal = tested on: RXF 393 renal
SF-268 CNS = tested on: SF-268 CNS
SF-295 CNS = tested on: SF-295 CNS
SF-539 CNS = tested on: SF-539 CNS
UACC-257 melanoma = tested on: UACC-257 melanoma
M14 melanoma = tested on: M14 melanoma

Structure (SMILES)	growth (NCI-H23 lung)	growth (NCI-H226 lung)	growth (NCI-H322M lung)	growth (HOP-62 NSCLC)	growth (NCI-H460 lung)	growth (HOP-92 NSCLC)	growth (NCI-H522 lung)	growth (A549/ATCC NSCLC)	growth (786-0 renal)	growth (COLO 205 colon)	growth (DU-145 prostate)	growth (K-562 leukemia)	growth (MALME-3M melanoma)	growth (MDA-MB-231 breast)	growth (RXF 393 renal)	growth (SF-268 CNS)	growth (SF-295 CNS)	growth (SF-539 CNS)	growth (UACC-257 melanoma)	growth (M14 melanoma)
O=C1/C(=C/c2c[nH]c(=O)[nH]c2=O)SC(=S)N1Cc1ccccc1	96.4%	102%	95.1%	101%	105%	98.5%	90.7%	101%	100%	88.2%	102%	101%	97.6%	101%	110%	95.2%	102%	96.9%	104%	98.8%
Cc1nn(C)c2ncnc(N/N=C/c3cccc(O)c3O)c12	20.8%	42.7%	14.7%	4.24% (active)	2.65% (active)	23.3%	19.9%	20.9%	2.11% (active)	-3.31% (active)	18.1%	12.7%	-11.5% (active)	24.7%	11%	6.68% (active)	18.3%	5.37% (active)	3.75% (active)	-48.5% (active)
CN(C)c1ccc(/C=C2\C=C(c3nc4ccccc4s3)OC2=O)cc1	91.9%	82.2%	93.2%	91.7%	95.2%	77.8%	89.4%	94.7%	102%	102%	104%	83.8%	98.3%	73.9%	110%	98.6%	92%	104%	114%	101%
COc1cc(/C=C/c2cc(/C=C/c3ccc(O)c(OC)c3)n(C(=O)Nc3ccc(Cl)cc3)n2)ccc1O	3.16% (active)	5.73% (active)	22.1%	17.1%	9.41% (active)	-4.7% (active)	-4.94% (active)	4.03% (active)	-2.2% (active)	7.57% (active)	11.7%	-7.3% (active)	3.94% (active)	14.3%	-53.6% (active)	13.9%	-21.9% (active)	0.163% (active)	3.11% (active)	4.04% (active)
CN(C)CCCC1(c2ccc(F)cc2)OCc2cc(-c3csc4ccccc34)ccc21 (stereo not given)	48.2%	87.3%	27%	39.2%	-89.9% (active)	26.4%	7.99% (active)	24.4%	52.8%	-67.8% (active)	-0.822% (active)	-31.8% (active)	-92.1% (active)	10.6%	4.01% (active)	38.6%	-52% (active)	-81.7% (active)	-48% (active)	-57% (active)
C=C1SC(=Nc2ccccc2Cl)N(C(=O)c2sc3ccccc3c2Cl)C1(C)C	36.7%	77.1%	65.9%	54.8%	15.1%	53.6%	91.6%	43.7%	77.8%	-43.8% (active)	94%	20.3%	79.6%	50.5%	93.8%	85.2%	27%	54.3%	98.4%	86.6%
COc1ccccc1S(=O)(=O)Nc1ccc2c3c(cc(CCC(=O)NCCCCNc4cccc5c4C(=O)N(C4CCC(=O)NC4=O)C5=O)cc13)C(=O)N2C (stereo not given)	70.3%	-0.85% (active)	-3.45% (active)	2.74% (active)	97.8%	-10.7% (active)	26.2%	56.1%	20.4%	2.62% (active)	75.9%	17.4%	-29% (active)	-33.3% (active)	-14.4% (active)	11.9%	47.6%	31.3%	71.7%	36%
CNC(=O)c1cc(Oc2ccc3c(c2)sc2nc(-c4ccc(Cl)c(C(F)(F)F)c4)cn23)ccn1	53%	52.6%	88.5%	75.9%	51.3%	73.1%	42.6%	61%	68.6%	58.4%	74%	30%	47.4%	77.1%	87.1%	73.7%	48.5%	64.4%	35.9%	69.5%
